USP10 inh – inhibitors of human USP10 deubiquitinase; AID 1645856, 2021; 1.1% of 47,000 active; Ubiquitin carboxyl-terminal hydrolase 10 (Homo sapiens), Q14694; purified USP10, Ub-rhodamine fluorescence, 60 min; inhibition, % at 20 µM
USP8 inh – inhibitors of human USP8 deubiquitinase | Ubiquitin carboxyl-terminal hydrolase 8 (Homo sapiens), P40818 | purified USP8, Ub-rhodamine cleavage fluorescence, 30 min | inhibition, % at 20 µM | 4.2% of 47,000 active
UCHL1 inh – inhibitors of human UCHL1 deubiquitinase; inhibition, % at 20 µM; purified UCHL1, Ub-rhodamine cleavage fluorescence; 0.2% of 47,000 active; Ubiquitin carboxyl-terminal hydrolase isozyme L1 (Homo sapiens), P09936
USP7 inh – inhibitors of human USP7 deubiquitinase; Ubiquitin carboxyl-terminal hydrolase 7 (Homo sapiens), Q93009; purified USP7, Ub-rhodamine cleavage fluorescence; inhibition, % at 20 µM; 0.3% of 47,000 active
Target sequence (Q93009 whole entry, looked up): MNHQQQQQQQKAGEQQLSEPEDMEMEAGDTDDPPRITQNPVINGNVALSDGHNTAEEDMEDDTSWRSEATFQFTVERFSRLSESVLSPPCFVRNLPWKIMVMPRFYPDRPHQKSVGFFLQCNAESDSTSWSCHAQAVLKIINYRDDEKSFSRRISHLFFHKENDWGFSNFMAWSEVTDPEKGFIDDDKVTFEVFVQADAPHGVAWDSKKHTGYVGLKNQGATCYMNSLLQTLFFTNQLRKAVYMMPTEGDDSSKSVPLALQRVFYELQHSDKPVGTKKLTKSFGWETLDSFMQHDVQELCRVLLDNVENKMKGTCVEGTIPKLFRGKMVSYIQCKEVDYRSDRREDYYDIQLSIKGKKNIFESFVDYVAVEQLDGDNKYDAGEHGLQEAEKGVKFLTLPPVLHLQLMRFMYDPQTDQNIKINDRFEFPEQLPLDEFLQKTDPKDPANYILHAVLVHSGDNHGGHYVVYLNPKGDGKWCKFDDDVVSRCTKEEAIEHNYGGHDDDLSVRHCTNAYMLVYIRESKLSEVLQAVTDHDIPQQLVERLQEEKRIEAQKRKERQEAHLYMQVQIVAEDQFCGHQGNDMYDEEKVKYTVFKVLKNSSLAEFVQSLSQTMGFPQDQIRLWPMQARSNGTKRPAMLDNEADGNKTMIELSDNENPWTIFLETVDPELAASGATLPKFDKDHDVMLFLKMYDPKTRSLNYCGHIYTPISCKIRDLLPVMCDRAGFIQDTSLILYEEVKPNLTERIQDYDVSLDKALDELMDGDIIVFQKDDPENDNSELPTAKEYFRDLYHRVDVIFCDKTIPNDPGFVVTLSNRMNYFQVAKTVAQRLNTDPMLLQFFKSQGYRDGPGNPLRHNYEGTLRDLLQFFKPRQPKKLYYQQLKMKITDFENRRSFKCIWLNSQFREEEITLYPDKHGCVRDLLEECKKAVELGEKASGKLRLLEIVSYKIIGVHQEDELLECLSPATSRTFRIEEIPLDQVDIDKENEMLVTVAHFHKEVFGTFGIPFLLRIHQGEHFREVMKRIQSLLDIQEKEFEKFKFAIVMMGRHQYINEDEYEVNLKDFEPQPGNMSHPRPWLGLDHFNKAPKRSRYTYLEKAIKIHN
Active calls of the source: *. Shown are actives, neighbours in structure and some others; about 5% of the full set was active somewhere. Rule as the data show it: active = inhibition above about 30%; inactive = the rest.

SMILES	USP10 inh	USP8 inh	UCHL1 inh	USP7 inh
CC(C)c1ccc(NC(=O)COC(=O)c2ccc(NS(=O)(=O)c3ccc4c(c3)OCCO4)cc2)cc1	51.3*	-7.8	3.6	17.2
COc1ccccc1CC(=O)N1C[C@@H](c2cccnc2)[C@@]2(CCCCC(=O)N2)C1	0.2	21.5	1.0	-2.0
Cc1cc2c(cc1C)NC(CC(=O)Nc1ccc(O)cc1)C(=O)N2 (stereo unspecified)	-5.2	81.3*	1.6	-8.5
Cc1cc(Nc2ccc(C)c(Cl)c2)n2nc(-c3ccco3)nc2n1	-5.3	35.2*	-17.4	-4.1
Cc1ccc(Nc2nccc(C3CCCN(C(=O)c4scnc4C)C3)n2)nc1 (stereo unspecified)	1.2	-15.9	-3.3	-2.9
CC(C)(C)c1ccc(Cn2nnc3c(=O)[nH]c(C4CCN(S(=O)(=O)c5ccc(S(=O)(=O)NC6CC6)cc5)CC4)nc32)cc1	29.0	32.6*	10.5	13.9
CN1CC(=O)N(C2CCCNC2)Cc2c(NC3CCCCCC3)ncnc21 (stereo unspecified)	-6.0	-104.1	-5.8	-2.3
Cc1ccc(-n2nnnc2-c2cnc3cc(Cl)ccc3c2N)cc1	14.9	43.7*	7.0	18.1
COC(=O)c1ccccc1NC(=O)Cn1c(=O)n(Cc2ccc(C(=O)NCc3ccco3)cc2)c(=O)c2ccccc21	32.4*	38.7*	9.9	13.8
CCCn1c(NC(=O)Cc2ccc(OC)c(OC)c2)nc2ccccc21	-2.3	64.3*	1.7	-0.5
COc1ccc(CCNC(=O)c2ccc(Cn3c(=O)c4ccccc4n(Cc4cc(=O)n5ccccc5n4)c3=O)cc2)cc1OC	-3.4	1.4	2.4	10.3
COc1ccc2nc(SCC(=O)Nc3ccc(NC(C)=O)cc3)c(C)cc2c1	23.9	68.7*	8.6	18.3
CC(=O)c1cnc(-c2ccccn2)s1	-4.0	43.5*	0.2	-3.9
CCC1OC(O)(C(C)C(O)C(C)C2OC(=O)/C(C)=C/C(C)=CC(C)C(O)C(C)C/C(C)=C/C=C/C2OC)CC(OC(=O)/C=C/C(=O)NC2=C(O)CCC2=O)C1C (stereo unspecified)	38.6*	17.1	5.2	26.5
Cc1nc(-c2cccc(NC(=O)C3CC(=O)N(c4ccc(C)c(C)c4)C3)c2)no1 (stereo unspecified)	-4.6	-5.8	-23.6	-17.0
CC(=O)N[C@@]12CN(C)CC[C@@H]1[C@@H](c1ccccc1)N(CC(=O)Nc1cnn(C)c1C)C2	1.3	17.3	2.0	4.2
COc1ccc(CCNC(=O)c2c(N)n(-c3cccc(F)c3)c3nc4ccccc4nc23)cc1	-2.4	35.9*	6.7	0.5
Cc1cc(=O)[nH]c(N2CCN(c3ccc(Cl)cc3)CC2)n1	3.0	24.7	0.9	-18.2
CC1(C)OC(=O)[C@@]2(C)N[C@]1(C)C[C@@H]2C(=O)Nc1ccc(CCO)cc1	1.7	2.1	-0.4	1.6
O=C(Nc1ccc(Cn2cnc(-c3nc(-c4ccccc4)no3)c2)cc1)c1ccccc1F	21.4	46.8*	11.2	16.5
Cc1ccc(-n2nc(C(=O)NC3CCCCC3)c3ncn(C)c(=O)c32)cc1	-1.0	3.1	-2.2	1.5
O=C1c2c(O)ccc(O)c2C2(Oc3cccc4cccc(c34)O2)C2OC12 (stereo unspecified)	14.3	39.2*	44.9*	5.6
COc1cc(OC)c2cc(C(=O)N[C@@H](Cc3ccccc3)C(=O)O)n(C)c2c1	5.6	58.4*	1.7	0.0
CN1CCCN(C(=O)c2c3c(NCc4ccccc4)ncnc3n3ccccc23)CC1	-6.3	-19.2	-24.2	-34.9
Cn1ccc(-c2cc(C(=O)NCc3ccccn3)c3ccccn23)n1	-2.9	35.5*	-7.2	-7.1
SMILES	USP10 inh	USP8 inh	UCHL1 inh	USP7 inh
O=C(Nc1ccc2c(c1)OCO2)C1CC(=O)N(CCc2ccccc2)C1 (stereo unspecified)	-2.3	55.8*	4.4	2.8
O=c1ccc(-c2cc3ccccc3o2)cn1Cc1ccccc1-c1ccccc1	25.1	84.1*	38.2*	5.0
COc1ccc(N2CCN(CCCNC(=O)c3nnc(Cc4c(F)cccc4Cl)o3)CC2)cc1	-1.1	-3.3	0.4	-1.7
Cc1cc(C)cc(C(=O)N2CCCC3(CCCC(=O)N3C)C2)c1 (stereo unspecified)	2.5	-195.9	2.5	0.4
O=C(Cn1c(=O)n(CC(=O)NC2CCCC2)c(=O)c2ccccc21)Nc1ccc(F)cc1	16.3	37.3*	-1.8	1.9
O=C(NC1CCCC1)c1cn(-c2nc(CN3CCOCC3)c3ccccn23)cn1	-3.4	-15.5	-1.2	-0.1
CC1(O)CC(=O)c2c(cc3cc(O)cc(O)c3c2O)C1 (stereo unspecified)	79.2*	70.1*	92.9*	94.5*
Cc1nn(-c2ccccc2)c2[nH]c(=O)c(CNCCN3CCOCC3)cc12	1.6	22.5	2.0	5.9
CC1CCN(C(=O)c2ccc(CSc3nc4ccncc4n3Cc3ccccc3)cc2)CC1	0.8	-2.6	1.4	1.9
CCCOc1cccc(C(=O)Nc2ccc(-n3cnnn3)cc2)c1	18.6	47.7*	1.9	5.8
COc1ccc(CNC(=O)c2nnc(C(=O)Nc3ccc(F)cc3)s2)cc1	17.3	21.0	2.3	9.1
O=C(Nc1noc2ccccc12)c1ccco1	0.4	46.6*	1.0	-0.5
O=c1cc(-c2ccc(Br)cc2)nc(-c2ccccc2F)o1	1.5	-9.0	-1.6	2.5
O=C1CC(C(=O)Nc2ccc(Cl)cc2Cl)n2ncc(-c3ccccc3)c2N1 (stereo unspecified)	15.5	-34.7	0.3	6.1
COc1ccc(Nc2nc3c(S(=O)(=O)c4ccc(C)cc4)nnn3c3ccsc23)c(OC)c1	37.8*	21.4	8.3	14.0
CCc1nnc(C(=O)Nc2ccc(C(=O)NCc3ccc(OC(C)C)cc3)cc2)s1	37.8*	-30.6	3.6	10.9
O=C(/C=C/c1ccc(Cl)cc1)Nc1cccc(-c2nc3ncccc3o2)c1	-0.8	6.7	-0.6	6.1
O=C(CCCc1nnc2c(=O)n(-c3cccc(F)c3)ccn12)NCc1ccc(Cl)cc1	16.9	19.3	15.0	27.7
O=C(CCc1nnc2ccc(N3CCCC3)nn12)NC1CCCC1	-1.0	14.5	1.1	3.4
COc1cc(OC)c(NC(C)C(=O)Nc2ccc3c(c2)OCO3)cc1Cl (stereo unspecified)	-3.6	36.7*	2.8	-0.6
COC[C@H]1C[C@@H]2CN(S(=O)(=O)c3ccc(OC)cc3)C(C)[C@H]1N2C (stereo partly specified)	-1.2	-0.4	-2.7	-0.7
Cc1sc(NC(=O)CNc2ccccc2)nc1-c1ccc2c(c1)CCN2C(=O)C1CCCCC1	13.9	63.0*	9.7	-30.6
CC(OC(=O)c1ccc(NS(=O)(=O)c2ccc3c(c2)OCCO3)cc1)C(=O)Nc1cccc2ccccc12 (stereo unspecified)	8.2	2.2	-1.6	5.6
O=C(CCc1nc(-c2cnccn2)no1)N1CCc2ccccc2C1	4.5	57.4*	-0.9	2.2
O=C(Nc1ccccc1F)c1sccc1Oc1ccc([N+](=O)[O-])cc1F	9.1	86.9*	3.8	-3.1

Source: PubChem
